In the library only some 3.7% were active in any assay of this set; here they are far more common.
MazEF act: activators of E. coli MazEF toxin-antitoxin RNase, primary screen, biochemical, fluorescence, uHTS | Endoribonuclease toxin MazF (Escherichia coli (strain K12)), P0AE70 | FAM/BHQ RNA-DNA oligo cleavage fluorescence, 5 h | activation, % at 20 µM | 350,000 compounds, 0.32% hits; in the data active = activation above about 50%
Target sequence (P0AE70 whole entry, looked up): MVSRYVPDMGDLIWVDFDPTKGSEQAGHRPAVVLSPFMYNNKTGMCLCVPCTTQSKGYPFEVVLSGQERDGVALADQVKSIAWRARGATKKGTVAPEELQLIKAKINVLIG
BoNT A protease: BoNT/A light chain protease inhibitors, primary screen, biochemical, flow cytometry, MLPCN library; inhibition, % at 10 µM; 360,000 compounds, 0.17% hits; multiplex microsphere protease substrate cleavage; AID 588499, 2011; note: plate controls were buffer without enzyme for full effect and enzyme alone for no effect
BoNT F protease: BoNT/F light chain protease inhibitors, primary screen, biochemical, flow cytometry, MLPCN library; Botulinum neurotoxin type F light chain protease (Clostridium botulinum); Multiplex microsphere protease cleavage assay; inhibition, % at 10 µM; 360,000 compounds, 0.22% hits; AID 588497, 2011; in the data active = inhibition above about 35%, passing the limit was not always enough; inconclusive = no clear call, values can overlap the other calls; note: plate controls were buffer without enzyme for full effect and enzyme alone for no effect
Bead autofluor: counter-screen for toxin protease inhibitors: compound fluorescence | compound autofluorescence counterscreen, microsphere flow cytometry; stronger effect = higher value | fluorescence intensity (no concentration beside the values) | 360,000 compounds, 3.1% hits | AID 624483; in the data active = fluorescence intensity above about 16000; inconclusive = no clear call, values can overlap the other calls
Anthrax LF prot: Bacillus anthracis LF protease inhibitors, primary screen, biochemical, multiplex microsphere, MLPCN library; Lethal factor (Bacillus anthracis), P15917; multiplex microsphere protease cleavage assay; inhibition, % at 10 µM; 360,000 compounds, 0.12% hits; note: plate controls were buffer without enzyme for full effect and enzyme alone for no effect
Starred values were filed as active, the others as inactive; u = inconclusive; x = no result given. Cut-off read from the data, not from the text of the source, unless noted: active = inhibition above about 30%; inconclusive = no clear call, values can overlap the other calls; inactive = below that.

SMILES | MazEF act | BoNT A protease | BoNT F protease | Bead autofluor | Anthrax LF prot
Cc1cc(C(=O)NCc2ccco2)no1 | -7 | 3 | 4 | 22251* | -1
CC1CN(C(=O)N2CCCCC2)CCN1C(=O)N1CCCCC1 (centres undefined) | 1 | 0 | -6 | 3883 | -5
COc1cccc(C(=O)NC2CCSC2=O)c1 (centres undefined) | 5 | 1 | -1 | 19865* | -2
COC(=O)c1ccc(CSc2nc(C)nc3sc(C)c(C)c23)o1 | -16 | 1 | 5 | 22019* | 0
Cc1nc2c([nH]c3ccc(Br)cc32)s1 | 10 | 0 | 0 | 20775* | -1
Cc1ccc(S(=O)(=O)Oc2ccc(/C=C3\N=C(c4cccc(C)c4)OC3=O)cc2)cc1 | 6 | 4 | 4 | 21802* | 3
Oc1ccc2ccccc2c1/C=N/Nc1nnc(-c2ncc[nH]2)c2ccccc12 | 65* | 6 | -7 | 9066 | 14
CC(=O)c1cccc(NC(=O)CSc2nc(N3CCCCC3)nc(N3CCCCC3)n2)c1 | -4 | 0 | -4 | 3999 | -4
O=C(OCc1ccccc1)/C(=C/c1ccccc1Cl)NC(=O)c1ccco1 | -5 | 1 | -4 | 5930 | -2
CCN(CC)C(=O)COc1coc(CN2CCN(c3ccccc3)CC2)cc1=O | -9 | 1 | 6 | 4025 | -3
COc1ccccc1NC(=O)c1nnn(Cc2ccccc2)c1NC(C)=O | 10 | -3 | -5 | 24511* | -4
Cn1c(/C=C/c2ccccc2[N+](=O)[O-])nc2ccccc2c1=O | 233* | 2 | 8 | 3076 | 2
O=C(CCc1nc(-c2ccccc2)no1)NCc1cccnc1 | 1 | -3 | -5 | 23102* | -3
O=C(CSc1nnc(SCc2ccc(Cl)cc2)s1)N/N=C/c1c[nH]c2ccccc12 | 64* | 0 | -3 | 2067 | 1
CC1=NN(c2ccccc2)C(=O)/C1=C\C=C\c1ccccc1 | 13 | x | x | x | x
CC(=O)N1CCc2[nH]c3ccc(C)cc3c2C1 | 8 | -1 | u | 4127 | 4
CCN(CC)c1ccc(/C=N/Nc2ccccc2)c(O)c1 | 9 | 2 | 0 | 22767* | -2
O=C(Nc1ccc(-c2cnco2)cc1)c1ccc(F)cc1F | -5 | u | u | 3173 | 24
CCCCNC(=S)NNC(=O)c1ccco1 | 3 | 0 | 0 | 16637* | -2
CC(=O)c1cccc(NC(=O)C2CCN(C(=O)c3cccs3)CC2)c1 | 10 | -2 | -42 | 3949 | -10
COc1ccc(NC(=O)CSc2ccc3c4c(cccc24)C(=O)c2ccccc2-3)cc1 | -188 | 23 | 8 | 9656 | 14
CCOC(=O)C1CCCn2c1nc1sc3c(c1c2=O)CCCC3 (centres undefined) | 8 | -1 | 0 | 23606* | -2
CCN1C(=O)/C(=C/C=C2\C=CN(CC)c3ccccc32)SC1=S | 13 | 41* | -9 | 6742 | 16
CCc1nnc(SCC(=O)NC2CC2)n1CC | -2 | 0 | 2 | 4413 | -1
CC(=O)n1nc(-c2ccccc2)nc1NCc1ccc(F)cc1 | -1 | -1 | -3 | 4540 | -7
SMILES | MazEF act | BoNT A protease | BoNT F protease | Bead autofluor | Anthrax LF prot
O=C(Nc1ccccc1N1CCCC1)c1ccc(Br)o1 | 8 | 1 | 6 | 8191 | 2
Cn1ncc2cc(NC(=S)NC(=O)c3ccccc3)ccc21 | 5 | -2 | -7 | 17054* | -2
Cc1ccc(N2CCN(CC3CC=CCC3)CC2)cc1 (centres undefined) | -10 | 2 | 3 | 21210* | -2
COc1ccc(C2C(C(C)=O)=C(O)C(=O)N2c2cccnc2)c(OC)c1 (centres undefined) | 1 | -1 | -2 | 16553* | -4
Cc1ccccc1C(=O)NCC(=O)OC1CCCCC1=O (centres undefined) | -2 | 2 | -2 | 5370 | -3
COC(=O)C1=C(C)N=C2SCCC(=O)N2C1c1ccc(OC(=O)c2ccco2)cc1 (centres undefined) | 3 | -1 | -2 | 2398 | -6
O=C(Nc1cccc2ncccc12)c1ccc([N+](=O)[O-])o1 | 4 | 0 | 3 | 3601 | -8
O=C(CSc1nc(-c2ccccc2)c(-c2ccccc2)o1)Nc1nncs1 | 1 | -1 | 1 | 3214 | -2
Oc1ccccc1Cc1c(O)ccc2ccccc12 | 13 | 0 | -1 | 3676 | -3
CC(=O)Nc1ccc(NC(=O)COC(=O)c2c(C)nn(-c3ccccc3)c2C)cc1 | 1 | 0 | 0 | 2061 | -2
CS(=O)(=O)c1ccc(C(=O)NC2CCOC2=O)cc1 (centres undefined) | -2 | u | -6 | 21657* | -5

Screening data as filed in PubChem.
